The source of these data is PubChem BioAssay AID1903 (Southern Research Specialized Biocontainment Screening …, 2009).

Among all 310,000 compounds or so, about 1,200 (0.39%) were called active. Only a sample is shown. Measured potencies and affinities stand elsewhere. A number with no mark means an inactive call. The rule behind the calls is not given here.

In general, inhibition refers to the change of the read-out against control, counted positive when it falls.

Large T antigen (Simian virus 40), sequence (P03070 whole entry, looked up): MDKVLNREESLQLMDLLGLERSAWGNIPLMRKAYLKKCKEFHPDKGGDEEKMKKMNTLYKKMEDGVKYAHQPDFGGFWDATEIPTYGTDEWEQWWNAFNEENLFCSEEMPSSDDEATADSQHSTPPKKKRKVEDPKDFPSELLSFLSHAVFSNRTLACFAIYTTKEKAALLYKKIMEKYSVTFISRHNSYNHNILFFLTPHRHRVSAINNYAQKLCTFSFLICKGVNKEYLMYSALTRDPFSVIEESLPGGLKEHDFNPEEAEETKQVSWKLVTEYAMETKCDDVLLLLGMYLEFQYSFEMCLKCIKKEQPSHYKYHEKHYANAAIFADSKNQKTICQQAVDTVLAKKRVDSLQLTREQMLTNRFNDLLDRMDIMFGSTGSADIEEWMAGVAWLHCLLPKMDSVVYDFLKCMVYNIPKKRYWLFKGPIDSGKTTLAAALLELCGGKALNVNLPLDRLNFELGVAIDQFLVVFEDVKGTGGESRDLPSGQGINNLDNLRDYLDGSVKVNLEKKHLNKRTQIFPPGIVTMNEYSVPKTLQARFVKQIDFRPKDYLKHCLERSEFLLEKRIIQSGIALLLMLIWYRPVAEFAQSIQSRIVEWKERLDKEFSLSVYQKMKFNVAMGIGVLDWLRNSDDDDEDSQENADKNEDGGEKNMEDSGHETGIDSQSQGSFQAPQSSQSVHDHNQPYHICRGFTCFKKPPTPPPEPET

The assay concerns the target Large T antigen (Simian virus 40) (UniProt P03070). Briefly: SV40 large T antigen inhibitors, biochemical (AID 1903). The conditions noted are these: SV40 large T antigen ATPase/helicase inhibition assay; at 20 µM; stronger effect = higher value.
Regarding `CCN(CC(=O)Nc1ccc(NC(C)=O)cc1)C(=O)c1ccc(NC2CC2)c([N+](=O)[O-])c1`, the inhibition is 9.29%.

On to `CCN(C(=O)c1ccc(Cl)c([N+](=O)[O-])c1)c1ccccc1`, for which the inhibition is 4.72%.

Consider `COCCNC(=O)C(=O)c1cc(C)n(-c2ccc([N+](=O)[O-])cc2)c1C`, for which the inhibition was 3.94%.

Turning to `CCN1C(=O)c2ccccc2Sc2ccc(C(=O)NCCCN3CCCCC3)cc21`, the inhibition is 10.1%.

Consider `CCc1nnc(NC(=O)COc2ccc(N(C)S(=O)(=O)c3ccc(C)cc3)cc2)s1`, for which the inhibition is 4.23%.

As to `C=CCOc1cccc(CNc2cccc(C(=O)O)c2)c1`, the inhibition is 15.2%.

With `C=CCOc1ccc(CNc2ccc(NC(=O)CCC)cc2)cc1OCC`, the inhibition is 18.3%.

Consider `C=CCOc1ccc(CNc2ccc3[nH]c(=O)[nH]c3c2)cc1OC`, for which the inhibition is 13.7%.

For the compound `Fc1ccc(CNc2ccc(CNc3ncn[nH]3)cc2)cc1`, the inhibition was 19.6%.

As to `C=CCOc1cccc(CNCc2ccncc2)c1`, the inhibition was 8.06%.

`Oc1ccc(NCc2cccc(OCc3ccc(F)cc3)c2)cc1`: the inhibition is 29.3%.

As to `CNC(=O)COc1coc(CN2CCN(c3ccc(OC)cc3)CC2)cc1=O`, the inhibition is 21.7%.

Take `COc1ccc(-n2ccnc2SCC(=O)Nc2ccccc2)cc1`: the inhibition was 15%.

As to `CC(=O)c1ccc(N2CCN(C(=O)Cc3cccs3)CC2)cc1`, the inhibition is 1.64%.

Regarding `Cc1ccc2nc(C)c(C)nc2c1N`, the inhibition is 17.3%.

Take `Cc1ccc2cccnc2c1N`: the inhibition is 5.53%.

With `Cc1cccc(-c2nnc(NC(=O)c3ccco3)s2)c1`, the inhibition is 8.94%.

As to `CN(c1ccc(F)cc1)S(=O)(=O)c1ccc2[nH]cc(C(=O)O)c(=O)c2c1`, the inhibition was 5.14%.

As to `COc1cccc(C(=O)Nc2c3c(nn2-c2ccc([N+](=O)[O-])cc2)CS(=O)(=O)C3)c1`, the inhibition is 3.72%.

`CCN(CC)S(=O)(=O)c1cccc(NC(=O)CSc2nnc(N)s2)c1`: the inhibition is 2.59%.

For the compound `CCN(CC)C(=O)CSc1nc2ccc(NC(=O)CSc3nnc(N)s3)cc2s1`, the inhibition was 5.67%.

As for `Cc1cccc(OCC(=O)NNC(=O)CCc2ccccc2)c1`, the inhibition is 15.5%.

With `Nc1ccc(S(=O)(=O)NNC(=O)C(=O)NNc2ccccn2)cc1`, the inhibition was 11.5%.

As for `Cn1c(=O)c2c(nc(N3CCOCC3)n2CCSc2ncccn2)n(C)c1=O`, the inhibition was 12.4%.

As to `COc1cc(S(=O)(=O)Nc2ccc(C)cc2)ccc1N=Cc1c(C)[nH]n(-c2ccc(C)cc2)c1=O`, the inhibition is 2.78%.

As for `COc1ccccc1N=Cc1c(C)[nH]n(-c2ccc(C)cc2C)c1=O`, the inhibition was 27.4%.

Consider `COc1ccc(N=Cc2c(O)n(-c3cccc(C)n3)c(=O)c3ccccc23)c(OC)c1`, for which the inhibition was 13.7%.

For the compound `COc1cc(SC#N)ccc1N=Cc1c(C)[nH]n(-c2ccc(Cl)cc2)c1=O`, the inhibition is 17.5%.

For the compound `COc1cccc(N=Cc2c(O)n(-c3cccc(C)n3)c(=O)c3ccccc23)c1`, the inhibition was 18%.

`COc1cc(SC#N)ccc1N=Cc1c(C)[nH]n(-c2ccc(C)c(C)c2)c1=O`: the inhibition was 35.9%.

Turning to `CCON1C(=O)CN(C(=O)OC)C1c1ccc(Cl)cc1Cl` (stereo unspecified), the inhibition was 19.9%.

Take `Cc1ccccc1NC(=O)Cn1nnc2sc3c(c2c1=O)CC(C)(C)OC3`: the inhibition is 7.47%.

Regarding `O=C(Nc1ccc(S(=O)(=O)N2CCCCC2)cc1)C1CC(=O)N(Cc2ccccc2)C1` (stereo unspecified), the inhibition was 16.5%.

In the case of `CSC1=NCCCN1C(=O)c1c(-c2ccccc2Cl)noc1C`, the inhibition is 10.2%.

Take `O=C(O)C1CCCC[C@H]1C(=O)Nc1ncc([N+](=O)[O-])s1` (stereo partly specified): the inhibition is 3.81%.

For `COc1ccc(CCNC(=S)Nc2ccc(C(C)C)cc2)cc1`, the inhibition is 13.7%.

Take `CC(/C=C1\SC(=S)N(CC(=O)O)C1=O)=C\c1ccccc1`: the inhibition is 19.5%.

`CC(=C\c1ccccc1)/C=C1/SC(=S)N(CCC(=O)O)C1=O`: the inhibition is 0.31%.

Turning to `Cc1ccc(-c2n[nH]c(=S)n2C)cc1`, the inhibition is 14.5%.

With `Cc1ccc(S(=O)(=O)c2c(C)nn(-c3ccccc3)c2OC(=O)c2ccc(Br)o2)cc1`, the inhibition was 6.66%.

For the compound `O=C(Nc1nc2ccccc2n1Cc1ccccc1)c1ccco1`, the inhibition was -0.22%.

For the compound `CCCCC/C(=N\NC(=O)CCC(=O)NCc1ccccc1)c1ccccc1`, the inhibition was -0.61%.

For the compound `CCC/C(=N\NC(=O)CCC(=O)NCc1ccccc1)c1ccccc1`, the inhibition is 8.82%.

On to `Cc1ccc(-c2nc(CSCC(=O)NCCCN3CCOCC3)c(C)o2)cc1`, for which the inhibition was 26.4%.

Consider `CN(C)c1ccc(C2OC(=O)C3(CCCC3)C(=O)C2(C)C)cc1` (stereo unspecified), for which the inhibition was 1.45%.

On to `COc1cc(C(=O)OCCN2CCOCC2)ccc1O`, for which the inhibition was 25.1%.

Turning to `COc1cc(C(=O)OCCCN2CCOCC2)ccc1O`, the inhibition is 30.9%.

Turning to `COCCOc1ccc(C(F)(F)F)cc1NC(=O)c1ccc(C(F)(F)F)cc1`, the inhibition was 2.65%.

`Oc1ccc(Oc2ccc(Oc3ccc(O)cc3)cc2)cc1`: the inhibition is 11.2%.

With `C=C(c1ccc(O)cc1)c1ccc(O)cc1`, the inhibition is 12.5%.

Regarding `COc1ccc2[nH]c(C(=O)NCCc3ccccc3)cc2c1`, the inhibition was 6.64%.

As for `CCOC(=O)N1CCN(c2ccc([N+](=O)[O-])cc2)CC1`, the inhibition was 5.56%.

As to `O=C(CCSc1ccccc1)N1CCN(c2ccccc2)CC1`, the inhibition was 8.73%.

Take `CCOC(=O)N1CCN(c2ccc(Cl)cc2)CC1`: the inhibition was 24.6%.

Regarding `O=C(CCCOc1ccccc1)N1CCN(c2ccccc2)CC1`, the inhibition is -0.15%.

Turning to `O=C(CCCOc1ccccc1)N1CCN(c2ccc(F)cc2)CC1`, the inhibition is 0.74%.

In the case of `O=C(CCSc1ccc(Cl)cc1)N1CCOCC1`, the inhibition was 23.4%.

As to `Cc1ccc(OCCC(=O)OCC(=O)N2CCN(S(=O)(=O)c3ccc(C)cc3)CC2)cc1`, the inhibition was 10.3%.

Regarding `Cc1ccc(OCCC(=O)OCC(=O)N2CCN(S(=O)(=O)c3ccc(Cl)cc3)CC2)cc1`, the inhibition is 30.2%.

With `COc1ccc(OC)c(CCNC(=O)c2ccc3c(c2)N(Cc2ccccc2)CCS3)c1`, the inhibition is -0.13%.

Regarding `O=C(CNC(=O)c1cccc(F)c1)OCC(=O)N1CCCc2ccccc21`, the inhibition was 7.9%.
